Experimental data published in PubChem BioAssay (NCI).
Compounds without any hit were thinned out: in the full panel of roughly 79,000, 15% have a hit. Activity calls are given as the source filed them. Rule as the data show it: active = growth inhibition above about 70%; inactive = the rest.

Assay: NCI Yeast Anticancer Drug Screen. Data for the cln2 rad14 strain (AID 165);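 also: 0% = growth equal to vehicle treated cultures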
Settings: S. cerevisiae cln2 rad14 strain, at 50.0 µM, hits give high values
Summary of the method: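 Compounds are applied to the cln2 rad14 yeast strain, and growth is then compared with that of vehicle-treated cultures to give inhibition.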

SMILES	growth inhibition
CCOC(=O)NC(=S)Nc1ccsc1	56.8% (inactive)
CC(C)CCC(C)(C)c1cc(O)ccc1O	87.5% (active)
COc1ccc(C(c2cc3c(cc2O)OCO3)N2CCOCC2)c(OC)c1OC (stereo unspecified)	24.4% (inactive)
CCOC(=O)C1=C(C)NC(C)=C(C(=O)OCC)C1c1c(-c2ccccc2)noc1C	-3.5% (inactive)
O=C(CCl)Oc1ccc(Sc2ccc(OC(=O)CCl)cc2)cc1	96.3% (active)
Nc1ccc2[nH]c3ccccc3c2c1	-38% (inactive)

Assay: NCI Yeast Anticancer Drug Screen. Data for the bub3 strain (AID 167)
Settings: S. cerevisiae bub3 mutant strain, at 5.0 µM (retest, dose inferred, filed as 0.5), hits give high values
Summary of the method: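 In this screen, a yeast mutant lacking normal mitotic checkpoint function is challenged with compound. Relative growth versus vehicle gives the inhibition value.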

SMILES	growth inhibition
CCCCCCCCCCCCCCCBr	2% (inactive)
CCCCCCCCCCCC(=O)OCC(C)C	0% (inactive)
O[Si](O)(c1ccccc1)c1ccccc1	-2% (inactive)
O=C(c1ccccc1)C(C(=O)c1ccccc1)c1ccc2ccccc2n1	1% (inactive)
O=C1C=CC(=O)N1c1ccccc1[N+](=O)[O-]	97% (active)
CCCCCCCCCCCC(O)=C1C(=O)CC(O)CC1=O (stereo unspecified)	42% (inactive)
OCCc1cccc2ccc3ccccc3c12	1% (inactive)
O=C1C(=O)C(Cl)=C(Cl)C(Cl)=C1Cl	-25% (inactive)
O=C1C=CC2C(=O)c3ccccc3C(=O)C2=C1 (stereo unspecified)	1% (inactive)
O=C(N(c1ccc(Cl)cc1)c1ccc(Cl)cc1)C(Cl)(Cl)Cl	33% (inactive)
COc1cccc2c1S(=O)(=O)C(c1ccccc1)=CC2=O	58% (inactive)
COc1cc(-c2nn3c(=O)n(-c4ccc(Cl)cc4)c(=O)nc3s2)cc(OC)c1OC	1% (inactive)
O=[N+]([O-])C1(CO)COC(CCc2ccccc2)OC1 (stereo unspecified)	-2% (inactive)
COc1ccc(C(=O)CCc2c[nH]c3ccccc23)c(O)c1	12% (inactive)
CC/C(=C(\CC)c1ccc(OCCN2CCOCC2)cc1)c1ccc(OCCN2CCOCC2)cc1	59% (inactive)
CCCCCCCCCCCN1C(=O)c2ccccc2S1(=O)=O	0% (inactive)
CCCCCCCCCCCC(=O)NN	22% (inactive)
CCN1CCC(O)(/C=C/c2ccccc2)C(C(=O)/C=C/c2ccccc2)C1 (stereo unspecified)	8% (inactive)
NC(=S)NNCCC(=O)Nc1ccccc1C(F)(F)F	0% (inactive)
NS(=O)(=O)c1ccc(N=Cc2c3ccccc3nc3cc(Cl)ccc23)cc1	19% (inactive)

SMILES	growth inhibition
Nc1ccc(O)c(=O)cc1	-8% (inactive)
Oc1ccc[nH]c1=S	13% (inactive)
COc1cccc2c1C(=O)c1c(O)c3c(c(O)c1C2=O)C[C@@](O)(/C(C)=N/NC(=O)c1ccc(Cl)c(Cl)c1)C[C@@H]3OC1CC(N)C(O)C(C)O1 (stereo partly specified)	43% (inactive)
O=C1c2ccccc2C(=O)c2c1ccc(O)c2O.[Cu]	86% (active)
CCC(=O)C(C(=O)CC)c1c(OC(=O)c2ccccc2)ccc(O)c1C(=O)OC	-2% (inactive)
CC(C)CCCC(C)C1CCC2(C)C3=CCC4C(C)(CCC(O)C4(C)C)C3=CCC12C (stereo unspecified)	-6% (inactive)
CCNC(=O)COc1ccc(Cl)cc1Cl	-5% (inactive)
CCN1CCC(O)(/C=C/c2ccc(Cl)c(Cl)c2)C(C(=O)/C=C/c2ccc(Cl)c(Cl)c2)C1 (stereo unspecified)	99% (active)
Nc1ccc(-c2ccc(N)cc2S(=O)(=O)O)c(S(=O)(=O)O)c1	2% (inactive)
COc1ccc2c(c1)CCc1c(-c3noc4c3CCc3cc(OC)ccc3-4)noc1-2	-2% (inactive)
Cc1ccc(NC(=S)N(CCC#N)C2CCCCC2)cc1C	7% (inactive)
COc1ccc2c(c1)CC1c3c(ccc(OC)c3O)CC2N1C (stereo unspecified)	-4% (inactive)
CCN(CC)CCCC(C)Nc1c2ccccc2nc2c(C)cc(Br)cc12 (stereo unspecified)	17% (inactive)
O=C(O)c1cc2ccc3cccc4ccc(c1)c2c34	-3% (inactive)
CCOC(=O)NC(=S)Nc1ccsc1	-3% (inactive)
CC(C)CCC(C)(C)c1cc(O)ccc1O	79% (active)
COc1ccc(C(c2cc3c(cc2O)OCO3)N2CCOCC2)c(OC)c1OC (stereo unspecified)	0% (inactive)
CCOC(=O)C1=C(C)NC(C)=C(C(=O)OCC)C1c1c(-c2ccccc2)noc1C	1% (inactive)
O=C(CCl)Oc1ccc(Sc2ccc(OC(=O)CCl)cc2)cc1	1% (inactive)
Nc1ccc2[nH]c3ccccc3c2c1	-1% (inactive)

Same assay, conditions: S. cerevisiae bub3 mutant strain, at 50.0 µM (retest, dose inferred, filed as 5.0), hits give high values

SMILES	growth inhibition
CCCCCCCCCCCCCCCBr	-2% (inactive)
CCCCCCCCCCCC(=O)OCC(C)C	-18% (inactive)
O[Si](O)(c1ccccc1)c1ccccc1	94% (active)
O=C(c1ccccc1)C(C(=O)c1ccccc1)c1ccc2ccccc2n1	-4% (inactive)
O=C1C=CC(=O)N1c1ccccc1[N+](=O)[O-]	100% (active)
CCCCCCCCCCCC(O)=C1C(=O)CC(O)CC1=O (stereo unspecified)	97% (active)
OCCc1cccc2ccc3ccccc3c12	66% (inactive)
O=C1C(=O)C(Cl)=C(Cl)C(Cl)=C1Cl	97% (active)
O=C1C=CC2C(=O)c3ccccc3C(=O)C2=C1 (stereo unspecified)	55% (inactive)
O=C(N(c1ccc(Cl)cc1)c1ccc(Cl)cc1)C(Cl)(Cl)Cl	74% (active)
COc1cccc2c1S(=O)(=O)C(c1ccccc1)=CC2=O	97% (active)
COc1cc(-c2nn3c(=O)n(-c4ccc(Cl)cc4)c(=O)nc3s2)cc(OC)c1OC	17% (inactive)
O=[N+]([O-])C1(CO)COC(CCc2ccccc2)OC1 (stereo unspecified)	-3% (inactive)
COc1ccc(C(=O)CCc2c[nH]c3ccccc23)c(O)c1	79% (active)
CC/C(=C(\CC)c1ccc(OCCN2CCOCC2)cc1)c1ccc(OCCN2CCOCC2)cc1	68% (inactive)
CCCCCCCCCCCN1C(=O)c2ccccc2S1(=O)=O	79% (active)
CCCCCCCCCCCC(=O)NN	52% (inactive)
CCN1CCC(O)(/C=C/c2ccccc2)C(C(=O)/C=C/c2ccccc2)C1 (stereo unspecified)	94% (active)
NC(=S)NNCCC(=O)Nc1ccccc1C(F)(F)F	1% (inactive)
NS(=O)(=O)c1ccc(N=Cc2c3ccccc3nc3cc(Cl)ccc23)cc1	38% (inactive)

SMILES	growth inhibition
Nc1ccc(O)c(=O)cc1	4% (inactive)
Oc1ccc[nH]c1=S	-2% (inactive)
COc1cccc2c1C(=O)c1c(O)c3c(c(O)c1C2=O)C[C@@](O)(/C(C)=N/NC(=O)c1ccc(Cl)c(Cl)c1)C[C@@H]3OC1CC(N)C(O)C(C)O1 (stereo partly specified)	99% (active)
O=C1c2ccccc2C(=O)c2c1ccc(O)c2O.[Cu]	94% (active)
CCC(=O)C(C(=O)CC)c1c(OC(=O)c2ccccc2)ccc(O)c1C(=O)OC	-2% (inactive)
CC(C)CCCC(C)C1CCC2(C)C3=CCC4C(C)(CCC(O)C4(C)C)C3=CCC12C (stereo unspecified)	95% (active)
CCNC(=O)COc1ccc(Cl)cc1Cl	-3% (inactive)
CCN1CCC(O)(/C=C/c2ccc(Cl)c(Cl)c2)C(C(=O)/C=C/c2ccc(Cl)c(Cl)c2)C1 (stereo unspecified)	99% (active)
Nc1ccc(-c2ccc(N)cc2S(=O)(=O)O)c(S(=O)(=O)O)c1	7% (inactive)
COc1ccc2c(c1)CCc1c(-c3noc4c3CCc3cc(OC)ccc3-4)noc1-2	2% (inactive)
Cc1ccc(NC(=S)N(CCC#N)C2CCCCC2)cc1C	7% (inactive)
COc1ccc2c(c1)CC1c3c(ccc(OC)c3O)CC2N1C (stereo unspecified)	75% (active)
CCN(CC)CCCC(C)Nc1c2ccccc2nc2c(C)cc(Br)cc12 (stereo unspecified)	71% (active)
O=C(O)c1cc2ccc3cccc4ccc(c1)c2c34	90% (active)
CCOC(=O)NC(=S)Nc1ccsc1	3% (inactive)
CC(C)CCC(C)(C)c1cc(O)ccc1O	98% (active)
COc1ccc(C(c2cc3c(cc2O)OCO3)N2CCOCC2)c(OC)c1OC (stereo unspecified)	87% (active)
CCOC(=O)C1=C(C)NC(C)=C(C(=O)OCC)C1c1c(-c2ccccc2)noc1C	70% (active)
O=C(CCl)Oc1ccc(Sc2ccc(OC(=O)CCl)cc2)cc1	99% (active)
Nc1ccc2[nH]c3ccccc3c2c1	18% (inactive)
